We go through 22 compounds from PubChem BioAssay (Tox21).

Test [1] is described as follows: qHTS assay to identify small molecule antagonists of the thyroid receptor (TR) signaling pathway - cell viability counter screen (AID 743064). Also: nearly all actives have a fitted effect of over 50% in size. Also: potency is read from the fitted curve at half-maximal effect. In a few lines:
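Plate GH3.TRE-Luc cells; incubate 4 h at 37 °C; add compound, then T3 to 1 nM final; incubate 23.5 h; add CellTiter-Fluor; incubate 30 min at 37 °C, 5% CO2; read fluorescence.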

Test [2] concerns thyroid hormone receptor (rat, GH3 cells). The test is described as follows: qHTS assay to identify small molecule agonists of the thyroid receptor (TR) signaling pathway (AID 743066; calls by dose curve). Background: In qHTS, concentration-response curves come from the screen itself.
The target of test [3] is Estrogen receptor (Homo sapiens) (UniProt P03372). The test is described as follows: qHTS assay to identify small molecule antagonists of the estrogen receptor alpha (ER-alpha) signaling pathway (AID 743069; active = well fitted curve in the direction sought with a large enough effect in the signal ratio in the repeat runs, not every such curve was filed as active; inconclusive = weak or mixed curves, or effect the other way; inactive = no such curve, though single readings can be large or run the other way; the % refers to the signal ratio). A digest of the protocol: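 HEK293 cells stably carrying an ER-alpha-UAS-bla beta-lactamase reporter were pre-cultured overnight in 2% charcoal-stripped FBS medium. Test compounds in DMSO were added together with 17beta-estradiol for 18 hr at 37C. Read-out was fluorescence after 2 hr with LiveBLAzer B/G FRET substrate at room temperature.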
Estrogen receptor (Homo sapiens), sequence (P03372 whole entry, looked up): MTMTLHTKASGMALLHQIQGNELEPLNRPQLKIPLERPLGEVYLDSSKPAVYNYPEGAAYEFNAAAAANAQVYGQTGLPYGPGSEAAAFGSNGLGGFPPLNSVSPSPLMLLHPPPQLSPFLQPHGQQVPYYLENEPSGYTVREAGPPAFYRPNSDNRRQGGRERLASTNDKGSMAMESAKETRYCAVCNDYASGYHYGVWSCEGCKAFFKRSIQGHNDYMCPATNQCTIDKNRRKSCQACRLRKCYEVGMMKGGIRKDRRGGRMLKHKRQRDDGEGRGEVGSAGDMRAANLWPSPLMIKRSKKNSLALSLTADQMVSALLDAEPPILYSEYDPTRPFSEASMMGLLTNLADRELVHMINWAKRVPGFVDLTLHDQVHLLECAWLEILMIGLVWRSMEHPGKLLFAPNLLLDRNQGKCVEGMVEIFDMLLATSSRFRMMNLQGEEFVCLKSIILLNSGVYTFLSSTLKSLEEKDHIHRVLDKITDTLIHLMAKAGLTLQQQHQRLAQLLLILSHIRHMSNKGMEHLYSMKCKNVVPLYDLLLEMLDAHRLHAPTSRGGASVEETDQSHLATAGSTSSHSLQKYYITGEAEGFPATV

The nature of test [4]: qHTS assay to identify small molecule antagonists of the estrogen receptor alpha (ER-alpha) signaling pathway - cell viability counter screen (AID 743074; calls by dose curve; also: nearly all actives have a fitted effect of over 45% in size).
Test [5] has as its target Estrogen receptor (Homo sapiens) (UniProt P03372). The test is described as follows: qHTS assay to identify small molecule agonists of the estrogen receptor alpha (ER-alpha) signaling pathway (AID 743075; calls by dose curve; also: potency is read from the fitted curve at half-maximal effect).
The target is the same in test [6]. The test is described as follows: qHTS assay to identify small molecule agonists of the estrogen receptor alpha (ER-alpha) signaling pathway using the BG1 cell line (AID 743079). Also: nearly all actives have a fitted effect of over 20% in size. Also: potency is read from the fitted curve at half-maximal effect.
A short description of test [7]: qHTS assay to identify small molecule antagonists of the estrogen receptor alpha (ER-alpha) signaling pathway using the BG1 cell line - cell viability counter screen (AID 743081).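 Also: compound given together with 17beta-estradiol as the ER stimulus; nearly all actives have a fitted effect of over 45% in size.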 Also: potency is read from the fitted curve at half-maximal effect.
In a further test the target is Aromatase (Homo sapiens) (UniProt P11511). The test is described as follows: qHTS assay to identify aromatase inhibitors (AID 743083). Also: nearly all actives have a fitted effect of over 55% in size. Also: potency is read from the fitted curve at half-maximal effect.
Aromatase (Homo sapiens), sequence (P11511 whole entry, looked up): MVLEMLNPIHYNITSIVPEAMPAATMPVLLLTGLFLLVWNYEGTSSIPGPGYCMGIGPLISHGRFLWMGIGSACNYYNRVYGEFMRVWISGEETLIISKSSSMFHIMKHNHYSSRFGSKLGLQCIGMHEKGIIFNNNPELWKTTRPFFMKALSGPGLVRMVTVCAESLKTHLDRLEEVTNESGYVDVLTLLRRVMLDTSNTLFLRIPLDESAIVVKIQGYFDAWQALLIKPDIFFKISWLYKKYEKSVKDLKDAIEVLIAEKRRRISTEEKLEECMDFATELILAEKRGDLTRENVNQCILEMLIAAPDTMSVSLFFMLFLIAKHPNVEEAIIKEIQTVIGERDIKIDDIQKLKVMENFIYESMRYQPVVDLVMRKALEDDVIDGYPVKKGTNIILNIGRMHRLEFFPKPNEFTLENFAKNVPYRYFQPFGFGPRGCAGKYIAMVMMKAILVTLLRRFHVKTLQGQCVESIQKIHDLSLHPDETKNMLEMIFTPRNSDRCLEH
The nature of test [8]: qHTS assay to identify small molecule antagonists of the thyroid receptor (TR) signaling pathway (AID 743065). Also: nearly all actives have a fitted effect of over 55% in size. Also: potency is read from the fitted curve at half-maximal effect. A digest of the protocol: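 GH3.TRE-Luc rat pituitary cells carrying two TR response elements driving luciferase were plated for 4 h, given compound plus 1 nM T3 (final), and incubated 23.5 h at 37 C. ONE-Glo luminescence measured reporter inhibition; CellTiter-Fluor fluorescence tracked cytotoxicity.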

The nature of test [9]: qHTS assay to identify small molecule antagonists of the estrogen receptor alpha (ER-alpha) signaling pathway using the BG1 cell line (AID 743080; calls by dose curve; also: nearly all actives have a fitted effect of over 25% in size; also: potency is read from the fitted curve at half-maximal effect). In a few lines:
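Antagonist mode: compounds in DMSO were pinned onto BG1-Luc-4E2 cells alongside 17beta-estradiol agonist, incubated 21.5 h, and ERE-driven luciferase measured with ONE-Glo. Cytotoxicity was multiplexed using CellTiter-Fluor fluorescence.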

Where “and” joins values, the source holds several entries; their conditions need not be identical. Identical values can stand only once. Values without a mark were called inactive. Calls of active or inactive are those of the source. Unless noted, calls follow the shape of the dose curve; as a rule, active = well fitted curve in the direction sought with a large enough effect in the repeat runs; inconclusive = weak or mixed curves; inactive = no such curve, though single readings can be large; an effect the other way counts as inactive or inconclusive.

On to `O=C(OCCOCCOCCOC(=O)c1ccccc1)c1ccccc1`, for which the Potency entry (in test [1]; in [3]; in test [5]; in test [6]; in test [7]; with Aromatase (Homo sapiens)) was “inactive” throughout. For the same compound, the compound was classed as inactive in test [2] and in [4].

Turning to `CCC(=O)O[C@@H]1C[C@H]2CC[C@]1(C)C2(C)C`, the Potency result (in test [1]; in test [8]; in test [7]; with Aromatase (Homo sapiens)) was “inactive” in each case. Further, the call in [2] and in test [4] was inactive.

With `C/C(=C\C(C)CC(C)CC(C)C)C1CC(=O)OC1=O` (stereo not drawn), the Potency result (in [1]; in test [5]; in test [6]; in test [9]; in [7]; with Aromatase (Homo sapiens)) was “inactive” in each case. For the same compound, the call in test [2] and in [4] was inactive.

In the case of `Nc1ccc(C(=O)Oc2ccccc2)c(O)c1`, the Potency result (in [1]; in [3]; in test [7]; with Aromatase (Homo sapiens)) was “inactive” each time. The compound was called inactive in test [2] and in test [4]. The Potency in test [5] was 13.4 µM [inconclusive] (active); in test [6] it was 6.68 µM (active).

Turning to `CC(C)C[C@H](NC(=O)[C@H](Cc1ccccc1)NC(=O)c1cnccn1)B(O)O`, the Potency in test [1] was 18.8 nM (active) and 11.9 nM (active); in test [8] it was 23.7 nM (active) and 16.8 nM (active); in test [9] it was 66.8 nM (active) and 53.1 nM (active); in [7] it was 1.06 µM (active) and 668 nM (active); with Aromatase (Homo sapiens), 21.1 nM (active) and 15 nM (active). For the same compound, in test [4], the outcome was inactive.

`CCCCCC1CCC(=O)O1` (stereo not drawn): the Potency entry in [1], in [3], in test [5], in test [6], in [9] and in test [7] was “inactive” each time. The Potency entry in the test with Aromatase (Homo sapiens) is “inactive”. Also, the call in test [2] and in test [4] was inactive.

Consider `O=P(c1ccccc1)(c1ccccc1)c1ccccc1`, for which the Potency result (in [1]; in test [3]; in test [5]; in test [6]; in test [7]; in the test with Aromatase (Homo sapiens)) was “inactive” throughout. Moreover, the compound was classed as inactive in [2] and in test [4].

For `CCCN(C1CCN(C(=O)C2CCNCC2)CC1)[C@@H]1CCc2ccc(OC)cc2C1`, the Potency in test [1] is 68.6 µM (active); in [8], 54.5 µM (active). In [2], the compound was classed as inactive. For the same compound, in the test with Aromatase (Homo sapiens), the Potency result was “inactive”.

Take `COC(=O)c1cc(Cl)ccc1[N+](=O)[O-]`: the Potency entry (in [1]; in test [8]; in test [5]; in [6]; in test [7]; in the test with Aromatase (Homo sapiens)) was “inactive” in each case. In [4], the compound was called inactive.

On to `Cc1nc2sccn2c(=O)c1CCN1CCC(=C(c2ccc(F)cc2)c2ccc(F)cc2)CC1`, for which the Potency in [1] is 29.8 µM (active); in [8] it was 26.6 µM (active); in [9], 29.8 µM (active). In [4], the compound was called inactive. Also, the Potency entry (in test [5]; in [7]; with Aromatase (Homo sapiens)) was “inactive” throughout.

As for `C=Cc1ccc(C=C)cc1`, the Potency entry in [1], in test [3], in [5], in [6], in [9] and in test [7] was “inactive” in each case. For the same compound, the Potency entry with Aromatase (Homo sapiens) was “inactive”. Moreover, the outcome in [2] was inactive.

`c1ccc(CCNc2nc(-c3ccccc3)cs2)cc1`: the Potency entry (in [1]; in test [8]; in test [5]; in [7]; in the test with Aromatase (Homo sapiens)) was “inactive” throughout. The outcome in test [2] was inactive. In addition, the Potency in [6] is 0.944 µM (active).

In the case of `O=[N+]([O-])c1ccc(Cl)cc1Cl`, the Potency result (in [1]; in [8]; in test [7]; with Aromatase (Homo sapiens)) was “inactive” throughout. Also, the call in test [2] was inactive.

As for `N#CCCCC(C#N)CCC#N` (stereo not drawn), the Potency result (in [1]; in test [3]; in test [5]; in [9]; in test [7]; in the test with Aromatase (Homo sapiens)) was “inactive” in each case. For the same compound, the call in test [2] and in test [4] was inactive.

Turning to `CCN(CCCCOC(=O)c1ccc(OC)c(OC)c1)C(C)Cc1ccc(OC)cc1` (stereo not drawn), the Potency entry in [1], in [3], in test [5], in [6], in test [9] and in [7] was “inactive” in each case. Moreover, in the test with Aromatase (Homo sapiens), the Potency result is “inactive”. In addition, the outcome in [2] and in [4] was inactive.

Take `O=C(O)CCc1nc2ccccc2[nH]1`: the Potency entry in test [1], in test [3], in [5], in test [6], in test [9] and in [7] was “inactive” each time. The Potency entry in the test with Aromatase (Homo sapiens) was “inactive”. Moreover, the result in test [2] and in test [4] was inactive.

For `CCCCCCCCNC`, the Potency result (in test [1]; in [8]; in [7]; with Aromatase (Homo sapiens)) was “inactive” each time. In [2], the outcome was inactive.

For `CCCCCCC/C=C/C=O`, the Potency result (in test [1]; in [5]; in test [6]; in test [9]; in [7]; with Aromatase (Homo sapiens)) was “inactive” in each case. Moreover, the call in test [2] and in [4] was inactive.

For `OCC(O)c1ccccc1` (stereo not drawn), the Potency result (in [1]; in test [3]; in [5]; in [6]; in test [7]; with Aromatase (Homo sapiens)) was “inactive” each time. Moreover, the call in test [2] and in [4] was inactive.

As to `CCOCCn1c(N2CCCN(C)CC2)nc2ccccc21`, the Potency entry in test [1], in test [8] and in test [7] was “inactive” in each case. Also, the compound was called inactive in test [2].

In the case of `CCCCCCCCCCCC(=O)OCC`, the Potency result (in test [1]; in test [3]; in test [5]; in [6]; in test [7]; with Aromatase (Homo sapiens)) was “inactive” throughout. Also, the outcome in [2] and in [4] was inactive.

For the compound `Cc1ccc(NC=O)c(C)c1`, the Potency result (in [1]; in [3]; in test [5]; in test [6]; in test [7]; with Aromatase (Homo sapiens)) was “inactive” throughout. The compound was classed as inactive in [2] and in [4].
